Hit rate of the full screen: of about 210,000 compounds, about 1,300 (0.62%) were called active.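 The calls were made as follows: active = inhibition of 40% or more; inactive = the rest.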 The full list was thinned out, with actives kept by preference.
target: Kallikrein-5 (Homo sapiens) (UniProt Q9Y337); assay: inhibition of kallikrein 5 (hK5) activity – biochemical, 1536-well, primary screen (AID 873); details: recombinant hK5, fluorogenic AMC substrate cleavage; at 5 µM; hits give high values;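 also: 0% = enzyme controls without compound and 100% = no-enzyme blanks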
Sequence (Q9Y337 67-293 limits assumed): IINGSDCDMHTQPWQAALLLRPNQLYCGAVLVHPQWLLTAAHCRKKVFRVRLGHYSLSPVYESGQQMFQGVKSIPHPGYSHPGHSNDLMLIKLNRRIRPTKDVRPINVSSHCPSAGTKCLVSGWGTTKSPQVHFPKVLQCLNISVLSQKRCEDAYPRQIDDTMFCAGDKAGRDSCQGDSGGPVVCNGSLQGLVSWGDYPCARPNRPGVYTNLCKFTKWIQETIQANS

| SMILES | inhibition |
| --- | --- |
| O=c1[nH]c(=O)n(Cc2ccccc2)c(O)c1/C=N/Nc1c(F)c(F)c(F)c(F)c1F | 3.18% (inactive) |
| CC(C)n1c(=O)c(C=Nc2ccc(Br)cc2)c(O)n(Cc2ccco2)c1=O | 115% (active) |
| CN(C)CC1Oc2ccccc2OC1(O)c1ccccc1 (stereo not given) | -2.65% (inactive) |
| CC(C)c1ccc(-n2c(O)c(/C=N/N3CCOCC3)c(=O)[nH]c2=S)cc1 | -2.01% (inactive) |
| O=C(O)COc1ccccc1/C=C1\C(=O)NC(=O)N(CCC2=CCCCC2)C1=O | 0.1% (inactive) |

Source: PubChem BioAssay AID873 (PCMD, 2007)
